# CBX7 AlphaScr = inhibitors of human CBX7 binding to H3K27me3 peptide; hit rate 1.1% among 66,000; normalised signal (fraction of DMSO) (test concentration not listed); AlphaScreen His6-CBX7 / biotin-H3K27me3 peptide binding; hits give low values; AID 1224903; O95931; in the data active = normalised signal below about 0.5
# Target sequence (O95931 whole entry, looked up): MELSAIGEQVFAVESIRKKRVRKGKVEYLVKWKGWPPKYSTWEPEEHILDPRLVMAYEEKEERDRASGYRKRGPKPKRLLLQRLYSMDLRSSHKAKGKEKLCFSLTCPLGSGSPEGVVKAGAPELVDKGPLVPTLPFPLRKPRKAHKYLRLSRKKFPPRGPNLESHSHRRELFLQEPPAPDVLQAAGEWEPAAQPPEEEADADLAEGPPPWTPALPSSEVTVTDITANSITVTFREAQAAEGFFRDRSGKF
# * = called active by the depositor. Many of the other results were omitted from the sample, so hits are more common in it than they were.
SMILES,CBX7 AlphaScr
NC(=O)COc1ccc(Nc2nnc(-c3ccc(Cl)cc3)c3ccccc23)cc1,0.91
O=C(Nc1nnc(-c2ccccc2)s1)c1ccc(S(=O)(=O)N2CCOCC2)cc1,1
Cc1cc(N2CCN(c3ccc(F)cc3)CC2)n2nc(C)nc2n1,1
CCOc1ccc2nc(N3CCCC(C(=O)N4CCN(Cc5ccccc5)CC4)C3)sc2c1 (stereo not given),0.72
COc1cc(OC)cc(-c2nc3nc(C)c(CCC(=O)NCCN4CCOCC4)c(C)n3n2)c1,1.1
O=C(CSc1n[nH]c(-c2ccncc2)n1)c1ccc(Br)cc1,0.23*
Cn1c(C(=O)N2CCCC(C(=O)N3CCN(c4ccccn4)CC3)C2)cc2sccc21 (stereo not given),0.97
CCOC(=O)c1c(NC(=O)c2ccc(S(=O)(=O)N(CC)CC)cc2)sc2c1CCN(CC)C2,1.1
COc1ccc(-c2nc(-c3ccccc3)c(-c3ccc(F)cc3)[nH]2)cc1OC,0.38*
Cc1ccc(Oc2cc([N+](=O)[O-])cc3c2C(=O)Nc2ccccc2O3)cc1,0.58
COC(=O)c1c[nH]n2c(NC3CCCCC3)c(-c3ccc(Cl)cc3)nc12,0.71
COc1ccc(-c2nc(-c3ccccc3)c(-c3cccs3)[nH]2)c(OC)c1,0.54
COc1ccc(-c2nnc(Nc3cccc(O)c3)c3ccccc23)cc1,0.43*
CCCCCC1C(=O)CC(c2ccccc2)N(C)C1c1ccccc1 (stereo not given),1.4
CC1CN(c2oc(COc3ccccc3)nc2C#N)CC(C)O1 (stereo not given),0.95
CCOC(=O)N1CCN(c2c(NCCN3CCCC3)c(=O)c2=O)CC1,1
CCOC(=O)c1cnc2ccc(OC)cc2c1Nc1ccc(C)c(C)c1,1.1
COCc1cc(=O)[nH]c(Nc2nc3ccccc3o2)n1,0.12*
Cc1ccc(C)c(OCCCCCCc2c(C)n[nH]c2C)c1,0.92
CC(C)n1cnc2cc(NCc3cccc4ccccc34)ccc21,0.25*
O=C(CN1C(=O)CCSc2ccccc21)N1CCN(Cc2ccc3c(c2)OCO3)CC1,1.1
C=CCc1cc(C)ccc1OCC(O)CN1CCCCC1 (stereo not given),1
Clc1cccc(Nc2nc(-c3ccc(Cl)c(Cl)c3)cs2)c1,0.76
O=C(CN1CCCCC1)Nc1c2c(nc3ccccc13)N(c1cccc(Cl)c1)CC2,1
O=C(NCCN1CCC(Cc2ccccc2)CC1)c1ccc2c(c1)ncn2C1CCCCC1,0.93
SMILES,CBX7 AlphaScr
COc1ccc(C(=O)c2cn(Cc3ccc(C)cc3)c3ccccc3c2=O)cc1,0.54
CCN1CCN(c2nc(-c3ccc(Cl)cc3)cc(C(F)(F)F)n2)CC1,1.1
CCOc1ccc(Nc2nnc(C(C)(C)C)c(=O)[nH]2)cc1,1
CCCCOc1ccc(C(=O)NCCc2c[nH]c3ccccc23)cc1,0.91
COc1ccc2c(c1)c(=O)c(S(=O)(=O)c1ccc(Cl)cc1)cn2CC(=O)Nc1cccc(C)c1,0.88
Cc1nc2cc(-c3ccc(Cl)cc3)nn2c(C)c1CCC(=O)NCc1ccc2c(c1)OCO2,1.1
COc1cccc(-c2nn(C)c3sc(C(=O)Nc4cccc(Cl)c4)cc23)c1,0.98
Cc1ccc([N+](=O)[O-])cc1-c1[nH]c(-c2ccc(F)cc2)nc1-c1ccccc1,0.48*
COCCCNC(=O)C1CCN(C(=O)c2cc3sccc3n2C)CC1,1
CCOC(=O)c1cnc2ccc(OCC)cc2c1Nc1ccc(F)c(Cl)c1,0.4*
COc1ccccc1-c1c(C)nn2c(NCC(OC)OC)cc(C)nc12,1
CCC(CC)C(=O)Nc1c(-c2ccc(F)cc2)nc2cc(C)ccn12,1
Cc1ccc2oc(-c3ccc(NC(=O)c4ccc(Br)cc4)cc3)nc2c1,0.79
O=C(O)c1ccc(Nc2nc(-c3ccncc3)cs2)cc1,0.91
Cc1[nH]c2ccccc2c1-c1csc(-c2ccc(O)cc2)n1,1
CCCCN(CC)S(=O)(=O)c1ccc(C(=O)Nc2ccc(-c3nc4ccccc4[nH]3)cc2)cc1,0.98
COc1cccc(NC(=O)c2cn(-c3ccc(C)c(C)c3)c(=O)c3ccccc23)c1,0.99
CCOc1ccc2nc(N3CCCC(C(=O)NCCCN4CCOCC4)C3)sc2c1 (stereo not given),0.99
O=C(c1ccc2c(c1)N(Cc1ccccc1)CCS2)N1CCN(c2ccc(Cl)cc2)CC1,0.62
COc1cccc(NC(=O)CSc2nc3nc(C)c(Cc4cccc(Cl)c4)c(C)n3n2)c1,0.96
COc1ccc(CNc2nc(SCC(=O)Nc3cc(C)[nH]n3)nc3ccccc23)cc1,0.37*
CC(NS(=O)(=O)c1ccc(F)cc1)C(c1cccs1)N1CCN(c2ccccc2)CC1 (stereo not given),0.86
Cc1ccccc1-n1nc(-c2ccc(Cl)cc2)cc1-c1ccc(Cl)cc1,1.1
COc1ccc(OC)c(CNS(=O)(=O)c2ccc3[nH]cc(C(=O)O)c(=O)c3c2)c1,0.79
Fc1ccccc1Nc1nc2nonc2nc1Nc1ccccc1,0.95
SMILES,CBX7 AlphaScr
CCCCN(CC)S(=O)(=O)c1ccc(C(=O)Nc2nc(-c3ccccn3)cs2)cc1,0.48*
CC(=O)Cc1nc(-c2ccccc2)no1,0.98
CCC1CCCCN1S(=O)(=O)c1ccc(C(=O)Nc2nnc(-c3ccc(OC)cc3)o2)cc1 (stereo not given),0.79
O=C(CCCC1=NS(=O)(=O)c2ccccc2N1)N1CCN(c2cccc(Cl)c2)CC1,0.89
CCc1nnc(NC(=O)c2ccc(S(=O)(=O)N3CCc4ccccc4C3)cc2)o1,0.63
Cc1ccc(-c2nc(CS(=O)(=O)CC(=O)N3CCN(Cc4ccccc4)CC3)c(C)o2)cc1,0.93
CC(=O)Nc1ccc(NS(=O)(=O)c2ccc3[nH]cc(C(=O)O)c(=O)c3c2)cc1,0.66
COc1ccc(N2CCN(C(c3cccs3)C(C)NS(=O)(=O)c3ccccc3)CC2)cc1 (stereo not given),0.48*
O=c1[nH]c2ccc(S(=O)(=O)Nc3ccc(F)cc3)cc2[nH]1,1
O=C(Nc1cccc(Cl)c1)c1n[nH]c(=O)c2ccccc12,1.1
Cc1ccccc1Nc1c(-c2ccccn2)nc2cnccn12,0.8
CN1CCN(c2oc(COc3ccc(F)cc3)nc2C#N)CC1,1
CCOc1ccc(C(=O)Nc2nc3ccc(OC)cc3s2)cc1Br,1.3
COC(=O)c1c[nH]n2c(NC3CCCCCC3)c(-c3ccc(OC)cc3)nc12,0.34*
O=C(NCCC1=CCCCC1)c1ccc(CNc2c(NC3CCCC3)c(=O)c2=O)cc1,1.1
O=C(Nc1ccc2c(c1)OCO2)[C@H](Cc1ccccc1)N1Cc2ccccc2C1=O,0.42*
COc1ccc(-c2nnc(NC(=O)c3ccc(S(=O)(=O)N(C)c4ccccc4)cc3)o2)cc1,0.94
Cc1ccc(N2C(=O)c3ccccc3C2C(=O)NC2CCCC2)cc1Cl (stereo not given),1
COc1ccccc1Nc1nc(-c2ccccc2Cl)nc2ccccc12,1.3
O=C(CCN1C(=O)COc2ccccc21)NCc1ccccn1,0.16*
Cn1cnc2cc(NCc3cccc(Br)c3)ccc21,0.85
CCCn1cnc2cc(NCc3ccc(Br)cc3)ccc21,0.33*
O=C(CSc1nc(-c2ccccc2)[nH]c1-c1ccccc1)Nc1ccc(F)cc1,0.93
CC1CCN(c2c(NCc3ccc(C(=O)NC4CCCCC4C)cc3)c(=O)c2=O)CC1 (stereo not given),1
COc1ccc(-c2nnc(NC(=O)c3ccc(S(=O)(=O)N(C)C)cc3)o2)cc1,0.037*
COc1ccc(N2CCN(Cc3nc(-c4ccc(C)cc4)no3)CC2)cc1,0.32*

# Bioassay records as filed in PubChem BioAssay.
